Assay results reported in PubChem BioAssay (NCI).
“And” between values parts separate entries of the source, which are not always exact repeats. Equal values may be shown once. This is part of a sample that, as a whole, favours compounds with a hit. Of some 83,000 tested, about 20% had one in any assay.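 Method: cells in 96-well plates; compound added at one concentration; 48 h incubation; percent growth measured; values under 10 scored active.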 A number with no mark means an inactive call. The source made the active and inactive calls.

Columns and labels:
Assay in all cases: NCI-60 one-dose screen, 48 h (100 = growth as untreated, 0 = no growth, -100 = all killed)
Conditions in all cases: 10 µM unless noted
[1] = test system: NCI-H23 lung
[2] = test system: NCI-H226 lung
[3] = test system: NCI-H322M lung
[4] = test system: HOP-62 NSCLC
[5] = test system: NCI-H460 lung
[6] = test system: HOP-92 NSCLC
[7] = test system: NCI-H522 lung
[8] = test system: A549/ATCC NSCLC
[9] = test system: 786-0 renal
[10] = test system: COLO 205 colon

| Compound | growth [1] | growth [2] | growth [3] | growth [4] | growth [5] | growth [6] | growth [7] | growth [8] | growth [9] | growth [10] |
| --- | --- | --- | --- | --- | --- | --- | --- | --- | --- | --- |
| CN(C)c1ccc(C(=C2C=CC(=[N+](C)C)C=C2)c2ccc(N(C)C)cc2)cc1 (tested in a mixture with another compound) | -49% (active) | -60% (active) | -27.7% (active) | -34.2% (active) | -75.1% (active) | -66.8% (active) | -47% (active) | -18.2% (active) | -90.4% (active) | -97.7% (active) |
| CC(C)c1ccc2nc3ccc(C(=O)NCCN4CCN(c5ccccc5)CC4)cn3c(=O)c2c1 | 50.5% | 38.4% | 86.8% | 90.9% | 65.2% | 58.1% | 67.4% | 57.3% | 34.4% | 45.8% |
| Cn1c2c(c3ccccc31)CCN1C[C@@H]3CCCC[C@H]3C[C@@H]21 | 14.4% | 32.3% | 6.3% (active) | 40.7% | 0.684% (active) | 33.4% | 6.33% (active) | 23.1% | -12.7% (active) | -59.2% (active) |
| S=C(NCCNC(=S)[S][Sn]([c]1ccccc1)([c]1ccccc1)[c]1ccccc1)[S][Sn]([c]1ccccc1)([c]1ccccc1)[c]1ccccc1 | -68.6% (active) | -95.4% (active) | -99.4% (active) | -100% (active) | -86.8% (active) | -87.3% (active) | -93.2% (active) | -98.8% (active) | -94% (active) | -91.3% (active) |
| COC(=O)c1nc(=S)[nH]c(C(=O)OC)c1C(=O)c1ccc2ccccc2c1 | 97.9% | 86.9% | 97.7% | 106% | 111% | 101% | 102% | 120% | 114% | 96.8% |
| O=C1NC(=O)/C(=C/C=C/c2ccccc2)S1 | 32.6% | 75.8% | 51.4% | 22.5% | 10.6% | 45.2% | 24.4% | 89.1% | 1.55% (active) | 80.7% |
| Oc1c(Br)cc(Cl)cc1C(c1cc(Cl)cc(Br)c1O)C(Cl)(Cl)Cl | 5.88% (active) | 33.4% | 15.2% | 59.2% | 1.1% (active) | -33.5% (active) | -9.4% (active) | 14% | 26.9% | 59.2% |
| O=[N+]([O-])c1ccc(N=Nc2ccc(O)cc2O)cc1 | 55.1% | 60.6% | 84.8% | 93.6% | 66% | -18.1% (active) | 19.5% | 62.6% | 51.3% | 41.4% |
| C/C=C1\SC(=S)NC1=O | 98.5% | 103% | 108% | 100% | 107% | 94.2% | 103% | 99.7% | 97.8% | 104% |
| O=C(Nc1ccccc1)Oc1c(Cl)c(Cl)c(Cl)c(Cl)c1Cl | 93.8% and 93.2% | 96.2% and 88.3% | 94.1% and 106% | 101% and 78.8% | 109% and 103% | 74.9% and 63.8% | 87.9% | 106% and 91.9% | 105% and 97.1% | 97.9% and 106% |
| CCN(CC)CCOc1ccc(-c2nc3cc(Cl)ccc3s2)cc1 | -53.6% (active) | 65.2% | 28.3% | -66.6% (active) | -64.6% (active) | 19.3% | -39.5% (active) | -1.04% (active) | 29.5% | -73.9% (active) |
| Cc1ccc(C(=Nc2ccccc2)N=P(c2ccccc2)(c2ccccc2)c2ccccc2)cc1 | -24.5% (active) | -46.2% (active) | -29.4% (active) | -90.2% (active) | -75.2% (active) | -43.1% (active) | -55.8% (active) | 6.89% (active) | -55% (active) | -87.8% (active) |
